# Assay results taken from PubChem BioAssay AID463205 (Broad Institute, 2010).
# The campaign covered roughly 2,400 compounds. About 20 (0.8%) were called active. What follows is part of a selection rich in actives, with near analogues and random picks from the rest. Unmarked numbers belong to inactive results.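 How the source made its calls: active means AC50 no more than ten times the highest tested concentration, or full inhibition at every dose giving a flat fit (cut at about 30 µM in these data); inconclusive means flat fit with activity between 30% and 70%, or poor-quality invalid fit; inactive means AC50 more than ten times the top tested dose.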
# Test: inhibitors of ADP-Glo detection reagents, dose response, artefact control for GSK-3a inhibitor project, biochemical, luminescence, cell-free, homogeneous (AID 463205);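 further: kinase-free counter-screen against the ADP-Glo detection reagents only; potency is for inhibitors that reduce the luminescence signal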
# Conditions: 5 uM ADP
row,SMILES,AC50
1,O=C(Nc1cccc(O)c1)c1ccc([N+](=O)[O-])cc1Cl,> 30 µM
2,CCOc1ccc2ccccc2c1/C=N/n1cncn1,> 30 µM
3,Cc1occc1C(=O)N/N=C/c1ccc(N(C)C)cc1,28.1 µM (active)
4,Cc1cc(=O)[nH]c2cc(O)ccc12,> 30 µM
5,Cc1ccc(NC(=O)CSc2nnc(-c3ccncc3)o2)cc1,> 30 µM
6,Nc1c(S(=O)(=O)c2ccccc2)nnn1-c1ccccc1,> 30 µM
7,N#Cc1c(NC(=O)CSc2n[nH]c(N)n2)oc(-c2ccccc2)c1-c1ccccc1,> 30 µM
8,CCOC(=O)/C(C#N)=C/c1cn(CCC(=O)O)nc1-c1cccc(Br)c1,> 30 µM
9,CCOC(=O)c1cnc2c(C)cc(Cl)cc2c1N1CCN(C)CC1,> 30 µM
10,N#Cc1sc2nc3c(c(-c4ccco4)c2c1N)CCCC3,> 30 µM
11,Nc1nonc1-n1nnc(C(=O)N/N=C/c2ccccc2Cl)c1-c1ccccc1,> 30 µM
12,CC1=C(C(=O)OCc2ccccc2)C(c2cccc(Br)c2)NC(=O)N1 (stereo not drawn),> 30 µM
13,c1cncc(-c2nc(NCC3COc4ccccc4O3)c3ccccc3n2)c1 (stereo not drawn),> 30 µM
14,CCOC(=O)c1sc(NC(=O)C2CC2)nc1C,> 30 µM
15,Fc1ccc(-c2nc3n(n2)Cc2ccccc2-3)cc1,> 30 µM
16,O=C(Nc1ccccc1C(=O)N1CCOCC1)c1cccnc1,> 30 µM
17,CN(C)c1ccc(Nc2nc(N)c3ccccc3n2)cc1,22.8 µM (active)
18,CCOC(=O)c1nnn(-c2ccc(OC)cc2)c1N,> 30 µM
19,CCCOc1ccccc1NC(=O)Nc1ccccc1Cl,> 30 µM
20,CNC(=O)c1ccc(NC(=O)C2CCN(c3ncnc4sc(C)c(C)c34)CC2)cc1,> 30 µM
21,COc1cccc(C(=O)O/N=C(\N)c2ccccn2)c1,18.9 µM (active)

row,SMILES,AC50
1,Cc1ccc(OCC(=O)N2CCN(c3nnc(-c4ccccc4)c4ccccc34)CC2)cc1,> 30 µM
2,CCCCCCCCCCCCCCCC[N+](C)(C)CC,> 30 µM
3,CC(=O)c1sc(NC(=O)CN2C(=O)C3CCCCC3C2=O)nc1-c1ccccc1 (stereo not drawn),> 30 µM
4,COc1ccc(NC(=O)CN(C)C2CCCCC2)c([N+](=O)[O-])c1,> 30 µM
5,Clc1cccc(/C=N/Nc2ncnc3ccccc23)c1,> 30 µM
6,Cc1nc(N2CCOCC2)nc(N2CCCCC2)c1[N+](=O)[O-],> 30 µM
7,CC(C)c1c(C(=O)N/N=C/c2ccncc2)nnn1-c1nonc1N,> 30 µM
8,COc1ccc(/C=C/c2nc(N)nc(-c3ccccc3O)n2)cc1,> 30 µM
9,CCN1CCN(c2nc(Nc3cccc(OC)c3)nc(N)c2[N+](=O)[O-])CC1,> 30 µM
10,CC(=O)c1sc(NC(=O)CN2C(=O)NC3(CCCC3)C2=O)nc1-c1ccccc1,> 30 µM
11,N#CC1=C2SCN(Cc3ccco3)CN2C(=O)CC1c1c(F)cccc1Cl (stereo not drawn),> 30 µM
12,O=C(c1ccccc1)c1cnc(Nc2ccccc2Cl)s1,> 30 µM
13,CNc1ccc(/C=C/C(=O)c2ccc3c(c2)OCCO3)cc1[N+](=O)[O-],> 30 µM
14,COc1cc(C2c3sc(=O)[nH]c3SC3C4CCC(C4)C23)ccc1O (stereo not drawn),> 30 µM
15,O=C(c1ccco1)N(Cc1cccc([N+](=O)[O-])c1)c1ccc(Br)cc1,> 30 µM
16,C/C(=N\NC(=O)c1nnn(-c2nonc2N)c1-c1ccccc1)c1cccnc1,> 30 µM
17,O=C(Nc1cccc(-c2cnc3ccccc3n2)c1)c1ccncc1,> 30 µM
18,Cc1ccc(S(=O)(=O)N2CCN(CC(=O)N/N=C\c3ccccn3)CC2)cc1,> 30 µM
19,Cc1nc2sc3c(c2c(=O)o1)CC(C)(C)OC3,> 30 µM
20,COc1ccc(-c2nnc(SCC(=O)Nc3ccccc3OC)o2)cc1,> 30 µM
21,Cc1nc2ccccc2n2c(-c3ccccc3)c3c(=O)n(C)c(=O)n(C)c3c12,> 30 µM

row,SMILES,AC50
1,CC(C)N=C(NC#N)SCc1ccc(F)cc1,> 30 µM
2,CCOC(=O)c1c(NC(=O)CN2C(=O)NC3(CCCCC3C)C2=O)sc(C)c1CC (stereo not drawn),> 30 µM
3,CC(=NCCCn1ccnc1)c1c(O)n(Cc2ccccc2)c(=O)[nH]c1=O,> 30 µM
4,C(=N\Nc1ncnc2sc3c(c12)CCC3)/c1ccncc1,> 30 µM
5,COc1cc(/C=N/NC(=O)c2ccoc2C)ccc1O,> 30 µM
6,CN(c1nc2nonc2nc1NC1CC1)C1CCOC1 (stereo not drawn),> 30 µM
7,COc1ccc(-c2cn3cccnc3n2)cc1NC(=O)C(C)C,> 30 µM
8,NC(=O)c1ccc(NC(=O)CSc2nnc(-c3ccc4c(c3)OCO4)o2)cc1,> 30 µM
9,Nc1nonc1-n1nnc(C(=O)N/N=C/c2ccc(Cl)cc2Cl)c1CN1CCOCC1,> 30 µM
10,CCn1c2ccc(F)cc2c2nc3ccccc3nc21,> 30 µM
11,Cc1nc2cc(-c3ccccc3)ccc2o1,> 30 µM
12,O=C(NC1(C(F)(F)F)NC(=O)N(Cc2cccnc2)C1=O)c1ccncc1 (stereo not drawn),> 30 µM
13,COc1ccc(/C=C/c2nc3ccccc3n2C)cc1,14.3 µM (active)
14,C=CC(=O)Nc1sc2c(c1C(N)=O)CCCC2,> 30 µM
15,COc1ccc(C(=O)NNC(=O)c2ccccn2)cc1,14.9 µM (active)
16,CC(/C=N/NC(=O)CSc1nc2ccccc2n1C)=C\c1ccco1,> 30 µM
17,O=C(CSc1nnc(-c2ccc(O)cc2)o1)Nc1ccccc1Br,> 30 µM
18,CCCCc1ccc(NC(=O)N[C@H](C(=O)O)C(C)CC)cc1 (stereo partly drawn),> 30 µM
19,Oc1ccc(-c2csc(Nc3ccccn3)n2)c(O)c1,> 30 µM
20,O=C(COC(=O)c1cccs1)Nc1ccc(Cl)cn1,> 30 µM
21,Fc1ccc(Nc2ncnc3ccccc23)cc1,> 30 µM
